The values below come from ChEMBL document CHEMBL3433997, “St. Jude Leishmania screening dataset” (2016).

The inhibition is the drop in the measured response relative to a control, in per cent.

The target of this assay is Glucose transporter (Leishmania mexicana) (UniProt O61059). In words: ST_JUDE_LEISH: Cytotoxicity at 2uM final concentration against transgenic Leishmania Mexicana promastigotes LmGT2 that are glucose transport deficient and complemented with the L. Mexicana glucose transporter 2. Activity is measured by DNA content using SYBR green in vitro. The assay is classed as functional.
Regarding `CC(=O)Nc1nc(C(=O)Nc2cccc(-c3ccc(-c4nc5cc(F)ccc5[nH]4)cc3)c2)cs1`, the inhibition came to 4.22%.

As to `COc1ccc2nccc(N3CCC(CCNCc4ccc5c(n4)NC(=O)CS5)CC3)c2n1`, the inhibition is 7.97%.

Take `O=C(Nc1ccc(-c2nc3ccc(NC(=O)c4ccc(Br)cc4)cc3[nH]2)cc1)c1ccc(Br)cc1`: the inhibition was -2.77%.

Consider `Cc1ccc(CNC(=O)[C@H](Cc2ccccc2)Nc2cc(C)nc(NCC3CCCCC3)n2)cc1`, for which the inhibition amounted to 0.14%.

On to `O=C(Nc1ccsc1)Nc1cccc(-c2ccc(-c3nc4cc(C(F)(F)F)ccc4[nH]3)cc2)c1`, for which the inhibition came to 7.95%.

For `Cc1cccc2nc(-c3cccc(-c4cccc(C(=O)NCc5nccn5C)c4)c3)[nH]c12`, the inhibition worked out at 10.2%.

With `CCN(CC)CCNc1ccnc2c3ccccc3n(C)c12`, the inhibition was -0.19%.

Turning to `COCCCNC(=O)c1ccc(O)c(-c2cc(Cl)cc(Cl)c2)c1`, the inhibition was 1.9%.

For `CCC(C)c1ccc(O)c(NC(=O)c2cncc(Br)c2)c1` (stereo not given), the inhibition was -2.07%.

Regarding `CCCCCCCCOc1ccc(N2C(N)=NC(N)=NC2(C)C)cc1`, the inhibition was -0.03%.

Turning to `O=C(Nc1cn(-c2ccc(OCc3cccc(F)c3)c(Cl)c2)c2ncncc12)c1ccncc1`, the inhibition was 2.96%.

Take `CCCC(C)NC[C@@H](O)[C@H](Cc1ccccc1)NC(=O)c1cc(NCC)cc(N2CCCCS2(=O)=O)c1` (stereo not given in full): the inhibition is -2.92%.

In the case of `CCN(CCNC(=O)Nc1cc(C(F)(F)F)cc(C(F)(F)F)c1)c1cccc(C)c1`, the inhibition was determined as 5.45%.

Consider `Cc1cccc2nc(-c3ccc(-c4ccc(CNCC(C)C)cc4)cc3)[nH]c12`, for which the inhibition is 8.18%.

As for `Nc1cc(-c2ccc3ccccc3c2)nc2ccccc12`, the inhibition stood at 13.7%.

As for `c1csc(-c2nc(NCC3CCCO3)ncc2-c2ccsc2)n1` (stereo not given), the inhibition is 3.35%.

Turning to `CNCCNCc1cccc(-c2cccc(-c3nc4cc(F)ccc4[nH]3)c2)c1`, the inhibition amounted to 7.49%.

As for `CCN(Cc1cccc2ccccc12)c1ccc2nc(N)nc(N)c2c1`, the inhibition was 84%.

In the case of `Nc1c2c(nc3ccc(C(=O)Nc4cc(I)c(O)c(I)c4)cc13)CCCC2`, the inhibition worked out at 1.74%.

In the case of `CCCCCc1ccc(N2C(N)=NC(N)=NC2(C)C)cc1`, the inhibition amounted to 4.35%.

Take `Cc1cccc2nc(-c3ccc(-c4ccc(CNCCCN5CCCC5=O)cc4)s3)[nH]c12`: the inhibition came out at 3.25%.

Regarding `O=C(N[C@@H](Cc1ccccc1)C(=O)NCc1cccc2ccccc12)c1ccc(O)c(-c2ccc(Cl)c(Cl)c2)c1`, the inhibition turned out to be 0.79%.

As to `Cc1[nH]c(C)c(-c2ccc(OCc3ccc(F)cc3)nc2)c(=O)c1Br`, the inhibition is 0.74%.

As to `CCCN1CCC(c2c[nH]c3ccc(NC(=O)Nc4cccc(Cl)c4Cl)cc23)CC1`, the inhibition is 4.47%.

Consider `CCOc1cc(Cc2cnc(N)nc2N)ccc1OC`, for which the inhibition is -0.73%.

Regarding `Cc1cccc2nc(-c3ccc(-c4ccc(CN5CCN(CCO)CC5)cc4)cc3)[nH]c12`, the inhibition is 17.5%.

`CN1CCCc2ccc(NC(=O)C=Cc3ccc(-c4ccc(F)cc4F)o3)cc2C1`: the inhibition is 2.73%.

Regarding `CN1CCN(Cc2ccc(-c3ccc4c(Nc5ccc(F)cc5Cl)ccnc4c3)o2)CC1`, the inhibition was found to be 1.39%.

For `COc1ccc(-c2ccc(NC(=O)c3cccc(F)c3)cc2)cc1CN1CCCN(C)CC1`, the inhibition was -2.3%.

For `O=C(Nc1cccc(Cl)c1)c1cnc(N2CCN(c3ccncc3)CC2)c(Cl)c1`, the inhibition was found to be 12.7%.

As for `CN1CCN(c2cccc(-c3nnc(-c4ccc(OCC(=O)NCc5ccc(C(F)(F)F)cc5)c([N+](=O)[O-])c4)o3)c2)CC1`, the inhibition is -0.17%.

For `Nc1nc(N)c2c(Sc3ccccc3)cccc2n1`, the inhibition was determined as 2.7%.

Regarding `N=C1NC(=O)C(=Cc2cn(-c3ccccc3)nc2-c2cccc(S(=O)(=O)N3CCCC3)c2)S1`, the inhibition is 7.82%.

On to `O=C(Nc1ccc2c(c1)OCO2)NC1CCN(c2ccnc(Nc3ccc(F)cc3)n2)C1` (stereo not given), for which the inhibition was 3.79%.

Regarding `CSc1ccc(C=CC(=O)NC(=O)c2ccccc2O)cc1`, the inhibition was found to be 1.41%.

As for `FC(F)(F)COc1ccc(CNCCCCCCNCc2ccc(OCC(F)(F)F)c3ccccc23)c2ccccc12`, the inhibition is 108%.

On to `COc1ccc(NC(=O)Nc2ccc(C)c(-c3ccc(C(=O)Nc4ccncc4)cc3)c2)cc1`, for which the inhibition was found to be 0.71%.

With `CC(C)C(=O)NC(Nc1ccc([N+](=O)[O-])cc1)C(Cl)(Cl)Cl` (stereo not given), the inhibition worked out at 1.48%.

Turning to `Nc1cc(/C=C/c2ccc([N+](=O)[O-])s2)nc2ccccc12`, the inhibition stood at 8.5%.

For the compound `CCNc1cc(C(=O)N[C@@H](Cc2ccccc2)[C@H](O)CNC23CC4CC(CC(C4)C2)C3)cc(N2CCCCS2(=O)=O)c1`, the inhibition was -0.1%.
